Pf apPOL block: Pf-apPOL DNA polymerase inhibition | Recombinant Pf-apPOL, molecular beacon fluorescence, 1.5 h | inhibition, % at 10 µM | 0.25% of 210,000 active | AID 1794808
mHTT-CaM PPI inh: disrupts binding of mutant huntingtin to calmodulin; AID 1671202; P42858; AlphaScreen His-mHTT/GST-CaM binding, luminescence; inhibition, % at 15 µM; 3.6% of 190,000 active
Target sequence (P42858 whole entry, looked up, change not shown): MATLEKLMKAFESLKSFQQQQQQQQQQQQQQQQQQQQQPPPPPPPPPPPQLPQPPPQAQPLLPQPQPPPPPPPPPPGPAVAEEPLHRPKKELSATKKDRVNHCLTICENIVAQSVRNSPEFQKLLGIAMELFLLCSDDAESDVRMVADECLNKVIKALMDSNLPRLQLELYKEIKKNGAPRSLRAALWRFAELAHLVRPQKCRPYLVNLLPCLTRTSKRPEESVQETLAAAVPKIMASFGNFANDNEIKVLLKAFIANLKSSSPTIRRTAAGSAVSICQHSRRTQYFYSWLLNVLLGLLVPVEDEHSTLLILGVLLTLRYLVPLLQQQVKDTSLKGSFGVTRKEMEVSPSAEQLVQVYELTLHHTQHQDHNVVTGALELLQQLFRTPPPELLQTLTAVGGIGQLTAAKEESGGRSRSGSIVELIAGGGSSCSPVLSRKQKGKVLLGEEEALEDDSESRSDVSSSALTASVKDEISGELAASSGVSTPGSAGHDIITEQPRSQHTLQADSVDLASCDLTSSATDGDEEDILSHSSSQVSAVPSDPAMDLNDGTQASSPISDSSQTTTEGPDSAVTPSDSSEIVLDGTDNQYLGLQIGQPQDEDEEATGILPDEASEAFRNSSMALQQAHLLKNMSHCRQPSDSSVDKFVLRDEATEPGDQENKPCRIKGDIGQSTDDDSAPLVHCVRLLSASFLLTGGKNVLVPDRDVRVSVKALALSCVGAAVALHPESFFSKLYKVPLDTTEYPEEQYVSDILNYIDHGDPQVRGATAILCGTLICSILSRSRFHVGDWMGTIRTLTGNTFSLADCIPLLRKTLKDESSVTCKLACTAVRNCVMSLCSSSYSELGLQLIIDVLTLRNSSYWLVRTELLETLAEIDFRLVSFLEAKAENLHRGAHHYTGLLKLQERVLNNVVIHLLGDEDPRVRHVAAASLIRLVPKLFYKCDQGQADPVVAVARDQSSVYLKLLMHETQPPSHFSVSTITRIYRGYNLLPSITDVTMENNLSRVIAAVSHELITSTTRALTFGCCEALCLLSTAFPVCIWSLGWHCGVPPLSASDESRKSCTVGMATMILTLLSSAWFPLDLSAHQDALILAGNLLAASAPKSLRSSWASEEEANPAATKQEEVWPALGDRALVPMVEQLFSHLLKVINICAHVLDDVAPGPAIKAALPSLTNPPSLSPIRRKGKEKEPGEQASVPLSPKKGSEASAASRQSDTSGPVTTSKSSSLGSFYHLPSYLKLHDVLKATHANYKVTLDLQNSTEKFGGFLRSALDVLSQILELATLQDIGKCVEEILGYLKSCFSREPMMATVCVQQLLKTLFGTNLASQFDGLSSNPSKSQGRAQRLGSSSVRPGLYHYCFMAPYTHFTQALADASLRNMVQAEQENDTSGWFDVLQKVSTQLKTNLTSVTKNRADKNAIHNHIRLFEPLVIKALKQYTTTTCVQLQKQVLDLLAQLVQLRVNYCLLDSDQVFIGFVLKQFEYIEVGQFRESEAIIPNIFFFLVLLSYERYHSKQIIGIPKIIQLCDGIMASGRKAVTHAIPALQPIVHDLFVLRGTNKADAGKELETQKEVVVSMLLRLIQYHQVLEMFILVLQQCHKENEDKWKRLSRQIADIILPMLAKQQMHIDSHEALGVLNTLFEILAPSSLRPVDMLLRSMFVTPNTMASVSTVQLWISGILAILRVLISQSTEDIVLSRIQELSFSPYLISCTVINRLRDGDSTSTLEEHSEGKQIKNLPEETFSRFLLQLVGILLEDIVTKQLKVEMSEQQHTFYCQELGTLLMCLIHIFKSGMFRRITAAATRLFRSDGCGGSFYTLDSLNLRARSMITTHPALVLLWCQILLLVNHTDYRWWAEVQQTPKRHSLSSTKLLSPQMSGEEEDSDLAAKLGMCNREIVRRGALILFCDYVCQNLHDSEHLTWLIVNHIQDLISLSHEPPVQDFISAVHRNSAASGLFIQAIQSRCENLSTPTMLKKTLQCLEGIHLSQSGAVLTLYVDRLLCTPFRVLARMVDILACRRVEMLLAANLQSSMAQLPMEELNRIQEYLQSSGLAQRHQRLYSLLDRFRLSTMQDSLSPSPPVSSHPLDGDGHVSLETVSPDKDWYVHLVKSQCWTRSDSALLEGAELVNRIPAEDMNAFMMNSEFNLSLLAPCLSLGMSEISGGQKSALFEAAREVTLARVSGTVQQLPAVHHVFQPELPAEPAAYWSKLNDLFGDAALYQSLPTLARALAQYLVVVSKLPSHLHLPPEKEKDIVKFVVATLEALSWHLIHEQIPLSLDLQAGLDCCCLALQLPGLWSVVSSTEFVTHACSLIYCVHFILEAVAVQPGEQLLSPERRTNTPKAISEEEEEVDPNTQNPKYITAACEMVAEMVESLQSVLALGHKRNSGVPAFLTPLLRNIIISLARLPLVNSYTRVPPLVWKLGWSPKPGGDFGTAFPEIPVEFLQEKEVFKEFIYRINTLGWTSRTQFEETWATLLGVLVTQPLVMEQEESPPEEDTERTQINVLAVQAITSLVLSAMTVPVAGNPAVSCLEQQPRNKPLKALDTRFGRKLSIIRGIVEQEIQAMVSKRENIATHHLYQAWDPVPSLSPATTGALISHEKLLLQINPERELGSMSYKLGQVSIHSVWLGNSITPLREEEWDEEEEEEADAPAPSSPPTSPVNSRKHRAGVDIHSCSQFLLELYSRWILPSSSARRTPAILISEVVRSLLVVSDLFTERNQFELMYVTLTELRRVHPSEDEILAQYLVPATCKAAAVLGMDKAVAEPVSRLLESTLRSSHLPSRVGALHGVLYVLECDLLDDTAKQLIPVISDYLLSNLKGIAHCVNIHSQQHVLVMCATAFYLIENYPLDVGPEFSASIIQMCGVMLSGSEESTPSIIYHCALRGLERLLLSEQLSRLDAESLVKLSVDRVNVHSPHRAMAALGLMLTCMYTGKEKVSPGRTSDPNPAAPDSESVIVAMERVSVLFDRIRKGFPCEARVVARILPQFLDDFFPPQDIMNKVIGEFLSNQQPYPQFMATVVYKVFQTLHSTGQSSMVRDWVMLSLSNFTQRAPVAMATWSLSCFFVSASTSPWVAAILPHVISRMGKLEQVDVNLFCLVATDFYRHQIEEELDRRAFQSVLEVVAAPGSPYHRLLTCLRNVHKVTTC
Of the large screens only hits and unclear results are named; the others gave an inactive call; ! = not confirmed by another sample. Compounds with a hit are over-represented: about 3.5% of the library has one in this group of screens. Cut-off read from the data, not from the text of the source: active = inhibition above about 50%; inactive = the rest.

COc1ccccc1N(CC(O)COc1ccc(C)cc1)S(=O)(=O)c1ccccc1 (stereo not given)	mHTT-CaM PPI inh 52.3
COc1nccnc1NC1CCN(C(=O)c2ccoc2)CC1	none
CC(C)(C)C1=CC(=Cc2cc(C(C)(C)C)c(O)c(C(C)(C)C)c2)C=C(C(C)(C)C)C1=O	none (no result: Pf apPOL block)
CC(C)C1C(=O)N(Cc2cn(CCC3OCCCO3)nn2)CCS(=O)(=O)N1Cc1ccc(-c2ccc(F)nc2)cc1 (stereo not given)	none
O=[N+]([O-])c1cc(Cl)ccc1Sc1ccccc1	none (no result: mHTT-CaM PPI inh)
CC(NC(=O)c1ccc(-c2ccnc(N3CCCC3)n2)cc1)c1cccnc1 (stereo not given)	none
COc1ccc(C=C2Oc3cc(OC(C)=O)ccc3C2=O)cc1OC	none
O=C(Nc1nc2c(s1)CN(C(=O)Cc1cccs1)CC2)c1cnccn1	none
O=C(Cc1cccs1)N1CCC2(C1)NCc1ccccc1NC2=NC1CCCC1 (stereo not given)	none
Cc1cc(F)ccc1NC(=O)c1c(O)c2cccnc2n(-c2ccc(F)cc2)c1=O	none
COc1ccc(N2CCN(Cc3cnoc3-c3ccccc3)CC2)cc1	mHTT-CaM PPI inh 57
CCOc1ccc(-c2ccnc3c(C(=O)NCCC4=CCCCC4)cnn23)cc1	none
CC(=O)N1CCC2(CC1)N=C(c1ccc3c(c1)OCO3)CC(c1cc(Cl)ccc1O)N2 (stereo not given)	mHTT-CaM PPI inh 79
CN(CCCNC(=O)C1CCN(c2ccncc2)CC1)c1ccccc1	none
CCn1cc(-c2nc(C)c(C(=O)N3CCOCC3)s2)c2cccnc21	none
Cc1ccc(N2NC(=O)/C(=C\c3cccc([N+](=O)[O-])c3)C2=O)cc1Cl	mHTT-CaM PPI inh 77
CCn1cc(-c2nc(C(=O)N3CCN(c4ccccc4)CC3)cs2)c2cccnc21	mHTT-CaM PPI inh 100.2
Cn1nc(C(=O)NCc2ccccc2)c2c1CCN(C(=O)COc1ccccc1)C2	mHTT-CaM PPI inh 56
O=C(COc1ccc(Cl)cc1Cl)Nc1ccccc1F	none
Nc1c(-c2ccccc2Cl)c2cc(Br)ccc2[nH]c1=O	mHTT-CaM PPI inh 79
Cc1ccc2c(C(=O)NCc3ccccc3C)cc(NC(=O)C(C)C)cc2n1	mHTT-CaM PPI inh 54.5
Cc1ncc(CO)c2cc(C(=O)Nc3ccccc3)c(=Nc3ccccc3)oc12	none
O=C(CNC1=NCCC1)c1ccc(-c2ccccc2)cc1	mHTT-CaM PPI inh 100
Cc1c(C)n(CC(O)CN2CCN(Cc3ccccc3)CC2)c2ccccc12 (stereo not given)	none
Cc1ccc(-c2ccc(CN3C(CC(C)C)C(=O)N(Cc4cn(Cc5ccco5)nn4)CCS3(=O)=O)cc2)cc1 (stereo not given)	none
COC(=O)c1ccc(C(=O)Nc2nnc(Cc3ccc4c(c3)OCO4)o2)cc1	mHTT-CaM PPI inh 57
Cc1cccc(NC(c2ccc(O)cc2)c2ccc3ccc(C)nc3c2O)n1 (stereo not given)	mHTT-CaM PPI inh 97.0
O=C1C(=Cc2ccc(Sc3ccccc3)o2)C(=O)c2ccccc21	none
O=C(NC1CCCC1)C1CCCN(c2nnc3ccc(Cl)cn23)C1 (stereo not given)	none
O=C(O)CCCC(=O)Nc1nccs1	none
COc1cc2c(C)[nH]c(=O)c(CC(=O)Nc3ccccc3)c2cc1OC	mHTT-CaM PPI inh 65
CCOC(=O)NC(=S)c1ccc(OC)cc1	none (no result: mHTT-CaM PPI inh)
N#CC1=C(N)Oc2c(oc(CO)cc2=O)C1c1ccco1 (stereo not given)	none
Cc1ccc(C(=O)O)cc1NC(=O)c1cccc([N+](=O)[O-])c1	none
COc1ccc([C@@H]2C[C@H](c3ccccc3)Oc3cc4c(cc32)OCO4)cc1	mHTT-CaM PPI inh 60!
Cc1ccnc(N2CCCC(C(=O)NCCCN3CCN(C)CC3)C2)n1 (stereo not given)	none
COc1ccc(I)cc1S(=O)(=O)n1nnc2ccccc21	mHTT-CaM PPI inh 89
C=CCSc1nnc2c(n1)OC(c1ccc(N(C)C)cc1)N(C(C)=O)c1ccccc1-2 (stereo not given)	mHTT-CaM PPI inh 64.0
O=C(NCCc1ccccn1)c1cnn(-c2ccc(Cl)cc2)c1C(F)(F)F	none (no result: mHTT-CaM PPI inh)
COc1ccc(NC(=O)Cn2nc3nc(N4CCOCC4)ccn3c2=O)cc1F	none
CCOC(=O)c1cnc(SCC(=O)Nc2ccc([N+](=O)[O-])cc2)nc1N	none (no result: mHTT-CaM PPI inh)
Oc1c(C=NCc2ccccc2)[nH]c2ccc(Br)c(Cl)c12	none
CCNc1cc(N2CCCC(CCC(=O)Nc3ccc(OC)cc3OC)C2)ncn1 (stereo not given)	none
CCCCN(CC)C(=O)C1c2cc(OC)c(OC)cc2C(=O)N(C)C1c1cccs1 (stereo not given)	none
CCCCN(CC)C(=O)c1ccccc1[N+](=O)[O-]	none
CCCNC(=O)c1ccc2c(c1)ncn2-c1ccc(C)c(Cl)c1	mHTT-CaM PPI inh 52
O=C(Cc1ccsc1)N1CCN(C(=O)c2nnn3c2COC(c2ccccc2)C3)CC1 (stereo not given)	none
CCCCCCN1C[C@H](n2cc(C3CC3)nn2)[C@@H](O)C[C@@H]1c1ccc(Cl)cc1	mHTT-CaM PPI inh 100
CCc1ccc(NC(=O)CSc2nnc(-c3ccco3)o2)cc1	none
Cc1cc(-c2nn(C)c(=O)c3ccccc23)cc(C)c1OC(=O)Nc1ccc(OC(F)(F)F)cc1	none (no result: mHTT-CaM PPI inh)
Cc1ccccc1NC(=O)C1CC(=O)N(CCc2c[nH]c3ccc(F)cc23)C1 (stereo not given)	none
O=C(Nc1ccc(F)cc1Cl)c1cn(-c2ccc(Cl)cc2)c(=O)c2ccccc12	none
O=C(Nc1nc(C(=O)N2CCC(Cc3ccccc3)CC2)co1)C1CC1	none
O=C1c2cccc(Cl)c2C(=O)c2cccc(Cl)c21	none
O=C(COc1cccc([N+](=O)[O-])c1)Nc1ccc(-c2nc3ccccc3c(=O)o2)cc1	none
Cc1cc(Nc2ccc(C(N)=O)cc2)nc(-n2nc(C)cc2C)n1	mHTT-CaM PPI inh 95
Oc1ccc(-c2csc(Nc3ncccn3)n2)c(O)c1	none
O=C(NC(Nc1ccc(Cl)cc1Cl)C(Cl)(Cl)Cl)c1ccco1 (stereo not given)	mHTT-CaM PPI inh 51.0
O=[N+]([O-])c1cc2c(cc1C1N(Cc3ccccc3)CCN1Cc1ccccc1)OCO2	mHTT-CaM PPI inh 60
Cc1cc(C)nc(Nc2ncc(O)n2-c2ccc(Cl)cc2)n1	Pf apPOL block 51.9
CCC(=O)N1CCc2c(c(C(=O)NCc3ccccc3)nn2C)C1	none
Cc1c(Cl)cccc1N(CC(=O)NC1CCCCCC1)S(C)(=O)=O	none
N#Cc1ccc(Oc2ccc(C(=O)Nc3ccccc3)cc2)cc1	Pf apPOL block 68
O=C(NCCN1CCN(c2ccc(Cl)cc2)CC1)C(=O)Nc1ccon1	none
Cc1nn2c(=O)/c(=C/c3ccc(N(C)C)cc3)sc2nc1=O	none
Cc1ccc(-c2cn3c(CC(=O)NCc4cccs4)csc3n2)cc1	mHTT-CaM PPI inh 52
Cc1ccc(C2C3=C(CC(c4ccco4)CC3=O)NC3=C2C(=O)c2ccccc23)cc1 (stereo not given)	none
CCSc1ccccc1C(=O)Oc1coc(CSc2nccn2C)cc1=O	none
CC(=O)N1CCN(C(=O)C23CC4(C)CC(C)(CC(C)(C4)C2)C3)CC1	none
Cc1nnc(C2CCCN(C(=O)c3cc(-c4cccs4)[nH]n3)C2)s1 (stereo not given)	none
CC(C)COc1cccc(C(=O)Nc2ccc(-c3nc4ncccc4o3)cc2)c1	none
CCCn1ccc2oc(C)c(C(=O)N3CCN(c4ccccc4F)CC3)c2c1=O	none

Bioassay records as filed in PubChem BioAssay.
